# High-throughput results from PubChem.
# In the library only some 20% were active in any assay of this set; here they are far more common.
# Pf growth 96h: P. falciparum growth inhibition at 96 hour, primary screen for plastid delayed-death inhibitors | P. falciparum luciferase reporter growth, 96 h | Potency, µM (highest dose often 28.7 µM), for inactives: top-dose activity change, negative = inhibition, usual class: inhibitors | hit rate 6.9% among 320,000 | AID 504834; further: potency means the concentration at half of the fitted maximal effect; on the % scale 0 is the no-effect control and ±100 the full control effect
#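 P. falciparum expressing integrated firefly luciferase, in erythrocytes at 2% hematocrit, 0.05% parasitemia, incubated with compounds 96 h at 37 C, 5% CO2. Growth inhibition read as loss of luminescence; two-generation exposure targets delayed-death apicoplast inhibitors.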
# Pf growth 48h: inhibits P. falciparum growth in the first generation, 48 h | P. falciparum luciferase growth in erythrocytes, 48 h | Potency, µM (titrated, usually from 28.7 µM), for the others: top-dose activity change, negative = inhibition, hits mostly inhibitors | hit rate 5.9% among 310,000; further: potency means the concentration at half of the fitted maximal effect; on the % scale 0 is the no-effect control and ±100 the full control effect
#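 Parasite viability was followed by luminescence of a genomically integrated firefly luciferase. Cultures held 0.1% parasitemia at 2% hematocrit (final), incubated under 5% CO2 at 37 C.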
# Shiga inhibitor: blocks Shiga toxin action in Vero cells | AID 2315 | inhibition, % at 38.7 µM | hit rate 9.2% among 290,000 | Vero cells, Shiga toxin protein synthesis inhibition reporter; in the data active means inhibition mostly above about 28%, no sharp cut-off; inactive means mostly below about 43%; further: 0% is about no effect
# HCMV antiviral: inhibitors of human cytomegalovirus | HFF cells, HCMV-luciferase reporter, 72 h; hits give low values | activity change, negative = inhibition, % at 57.5 µM | hit rate 4.5% among 410,000 | AID 1259415; in the data active means activity change below about -60%; inconclusive means no clear call, values can overlap the other calls; inactive means above about -39%; further: on the % scale 0 is the no-effect control and ±100 the full control effect
#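 Two-dose cell screen: HFF monolayers treated with compounds and infected with luciferase-expressing HCMV at 1 PFU/cell, 72 h at 37C, then lysed for luciferase measurement.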
# CHX counter: affects cycloheximide protein synthesis inhibition readout, counter-screen | AID 2314 | hit rate 12% among 300,000 | cell reporter, cycloheximide protein synthesis inhibition counterscreen | max response, %; in the data active means max response mostly above about 13%, no sharp cut-off; inactive means mostly below about 14%; further: read at 38.3 µM for the half of the compounds with a filed dose; 0% is about no effect
# * marks the source's active call; other numbers are inactive results; i = inactive; ? = inconclusive; · = no result given; + = active, no number; [ ] = remark or other dose. Unless noted, the call rests on the fitted dose curve; in most records, active means well fitted inhibition curve with a large enough effect; inconclusive means small, poorly fitted or top-dose-only effect, or another doubt; inactive means no such curve, though single readings can be large or run the other way.
SMILES,Pf growth 96h,Pf growth 48h,Shiga inhibitor,HCMV antiviral,CHX counter
O=C(CNC(=O)c1ccccc1)NCc1nc2ccccc2[nH]1,4%,4%,·,7,·
COc1ccc(N2C(=O)CC(c3ccc(OC(C)C)cc3)C2=O)cc1 (centres undefined),7.4µM*,·,-5,-19,-4
CCOC(=O)C1=C(CC)OC(N)=C(C#N)C1c1ccc(OC)c(OC)c1OC (centres undefined),?,6%,-1,13,2
Cc1nn2c(=O)cc(COC(=O)c3cccc(NC(=O)c4ccc(F)cc4)c3)nc2s1,·,·,·,-25,·
Cc1ccc(N2C(=O)c3cccc4c(N)ccc(c34)C2=O)c2cccnc12,?,?,-4,+,-5
O=C(/C=C/c1ccccc1)c1c[nH]c2ccccc12,19%,228%,64*,18,34*
COc1ccccc1OCCn1cc(/C=C(\C#N)C(=O)NCc2cccs2)c2ccccc21,5%,?,-10,7,2
O=C(Nc1ccc(-c2nc3ccccc3o2)cc1)c1ccc2c(c1)OCO2,?,?,46,-108*,20
Cc1cc(OC(C)C(=O)NC2CC(C)(C)NC(C)(C)C2)c2c(C)c(C)c(=O)oc2c1 (centres undefined),·,·,·,50,·
Nc1ncnc2nc(SCc3ccc(Cl)cc3Cl)[nH]c12,?,·,-17,-11,9
CN(C)CCNS(=O)(=O)c1ccc(N2CCN(c3ccc(F)cc3)CC2)c([N+](=O)[O-])c1,?,12µM*,-11,-76*,0
COc1cc(/C=N/Nc2ncnc3sc4c(c23)CCC4)ccc1O,?,?,12,31,8
CCOC(=O)CNC(=O)C(CO)NC(=O)OCc1ccccc1 (centres undefined),?,10%,6,-100*,26*
CC1(C)CC(=O)C2=C(C1)Nc1ccccc1NC2c1ccc(F)c(F)c1 (centres undefined),24%,56%,-10,46,1
CN(C)S(=O)(=O)c1cccc(NC(=O)c2ccc3nccnc3c2)c1,-10%,23%,44,?,20*
Cc1nc2ccccc2c(=O)n1NC(=O)C1CCC(C(C)(C)C)CC1 (centres undefined),?,11%,-10,-13,-3
COc1ccc(/C=C(/NC(=O)c2cccc([N+](=O)[O-])c2)C(=O)O)cc1OC,?,52%,-9,-26,5
Cc1ccc(C)c(Cn2nnc(C(=O)NCc3ccc(Cl)cc3Cl)c2N)c1,·,·,·,-16,·
C=C/C(C)=C/CC1C(=C)CCC2C(C)(C(=O)O)CCCC12C (centres undefined),-6%,?,-2,-8,-6
CCC1=NN(C(=O)c2ccc(Cl)cc2)C(O)(c2ccc(C)cc2)C1 (centres undefined),-57%,-22%,45*,14,18*
Cc1occc1C(=O)NNC(=O)Nc1ccc(Cl)c(Cl)c1,?,9%,22,-24,13*
Cc1ccc(N2C(=O)C3C(C2=O)C2C=CC3C23CC3)c([N+](=O)[O-])c1 (centres undefined),-13%,-2%,-7,-12,7
CCOC(=O)[C@H]1[C@H]2COc3ccc(Br)cc3[C@H]2N2C(=O)CN(Cc3ccc(C)cc3)C(=O)[C@@]12C,·,·,·,-6,·
CCCc1cc(CNC(=O)C2CCC(=O)N(Cc3ccccc3F)C2)on1 (centres undefined),?,0%,31,-31,-4
O=C(O)c1c(NC(=O)c2cccc3ccccc23)sc2c1CCC2,-8%,·,16,-9,-2
SMILES,Pf growth 96h,Pf growth 48h,Shiga inhibitor,HCMV antiviral,CHX counter
CCOc1cccc(/C(O)=C2/C(=O)C(=O)N(CCOC)C2c2ccco2)c1 (centres undefined),15%,7%,45*,3,20*
CC(C)CC(c1nnnn1CCc1ccccc1)N1CCC(C(N)=O)CC1 (centres undefined),9.3µM*,19%,3,-23,-1
COc1ccc(OC)c(CNC(=O)CN2N=C(c3ccc(Cl)cc3)CCC2=O)c1,·,·,·,-12,·
O=C(CN(Cc1cccs1)C(=O)CSc1nnc(COc2ccccc2)o1)NC1CCCCC1,8%,13µM*,1,3,0
COc1ccccc1N1CCN(c2nccc(C)n2)CC1,2%,25%,-7,-23,-2
Cc1nnc(C)n1/N=C/c1ccc2c(c1)OCCO2,16%,3%,-11,180,3
O=C(Nn1c(O)c(C=C2N=c3ccccc3=N2)sc1=S)c1ccccc1Cl,?,·,4,-91*,10
CCN(CCNC(=O)C1CCCN(Cc2nc(-c3ccc(OC)cc3)oc2C)C1)c1ccccc1 (centres undefined),-7%,5.2µM*,30,-13,29
CC(C)Sc1cc(Cl)nc(NC(=O)Nc2ccccc2)n1,15%,2%[0.00184 µM],50,-14,29*
CN(CCCCN1CCOCC1)Cc1nc(-c2ccc3c(c2)OCO3)no1,13%,35%,20,27,9.5*
CC(C)c1ccc2oc3nc(N)c(C(=O)O)cc3c(=O)c2c1,10%,?,31,·,8
CC(=O)Nc1c(C)nn(-c2ccccc2)c1N1CCC(C(=O)Nc2ccc(Cl)cc2C)CC1,·,·,·,58,·
O=C(Nc1ccc2c(c1)OCO2)c1c[nH]c(=O)n(-c2ccc(F)cc2)c1=O,?,?,19,49,16*
O=S(=O)(Nc1ccccc1C(F)(F)F)c1ccc(N2CCCCS2(=O)=O)cc1,·,·,·,0,·
COc1ccc(-c2cccc(C(=O)Nc3ccc(C)cc3)c2)cc1,125%,6%,16,-18,1
COc1ccc([N+](=O)[O-])cc1Nc1c2ccccc2nc2ccccc12,17µM*,12µM*,-1,?,-3
c1ccc(N2CC3CCc4ccccc4C3=N2)cc1 (centres undefined),147%,148%,64*,7,39*
CCOC(=O)[C@H]1[C@H]2COc3ccc(OC)cc3[C@@H]2N2C(=O)CN(Cc3ccc(OC)cc3)C(=O)[C@@]12C,?,6.6µM*,·,2,·
COc1ccc(C2N(c3ccc(Cl)cc3)N=C(C(C)=O)N(C)N2C(C)=O)cc1 (centres undefined),?,?,6,-4,-2
CN(Cc1ccco1)C(=O)Cn1ncc2c([nH]c3ccccc32)c1=O,9.3µM*,-8%,-6,2,-3
O=C(Cc1ccc(S(=O)(=O)N2CCOCC2)s1)Nc1cc(Cl)ccc1Cl,?,13µM*,·,19,·
CCOc1ccc(CNCCc2ccc(S(N)(=O)=O)cc2)cc1,92%,-13%,-6,-1,-1
Cc1cccc2cc(C3CC(c4ccco4)=NN3S(=O)(=O)c3ccccc3)c(Cl)nc12 (centres undefined),?,?,86*,-14,36*
Cc1ccccc1Cn1c(C)c(C(=O)N(C)Cc2ccc(F)cc2)sc1=O,·,·,·,-60*,·
O=C(OCc1nc2ccccc2s1)c1ccc(Br)o1,9%,50%,80*,3,28*
SMILES,Pf growth 96h,Pf growth 48h,Shiga inhibitor,HCMV antiviral,CHX counter
O=c1[nH]c(N/N=C/c2ccccc2)nc2ccccc12,2%,-3%,72*,135,43*
CC(C)(C)c1cc(C(=O)NNc2ccc(OC(F)(F)F)cc2)n(Cc2ccccc2)n1,?,?,3,12,3
Cn1c(=O)n(C)c2cc(NS(=O)(=O)c3ccc(C(C)(C)C)cc3)c(NCc3ccccc3)cc21,·,·,·,-30,·
O=C(NC1CCCCC1)c1cc(-c2ccc(F)cc2)on1,-27%,75%,36,54,12*
O=C(CSc1nnc(Cc2ccsc2)o1)c1ccccc1,35%,47%,55,3,21*
Cc1cccc(NC(=S)N(C)Cc2cn(C)c3ccccc23)c1,30%,-21%,-2,-68*,-3
CCOC(=O)c1sc(NS(=O)(=O)c2ccc(F)cc2)nc1C,66%,10%,-9,-39,-2
Cc1ccc(CNC(=O)COC(=O)c2ccc(S(=O)(=O)NCc3ccco3)cc2)cc1,-26%,-16%,·,?,·
